{"source": "PubChem BioAssay AID1626", "about": "(SRMLSC, 2009)", "note": "Among all 220,000 compounds or so, about 2,000 (0.91%) were called active. Not shown: some 2% with an inconclusive outcome. Only a sample is shown. Measured potencies and affinities stand elsewhere. Values without a mark were called inactive. Cut-off read from the data, not from the text of the source: inconclusive = inhibition above about 80% without an active follow-up result; inactive = below that; test concentration not stated here."}
{"experiment": "M. tuberculosis H37Rv growth inhibitors, H37Rv strain (AID 1626);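 note: bacteria incubated seven days before Alamar blue readout; 0% = bacteria only wells and 100% = bacteria with antibiotic wells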", "conditions": "stronger effect = higher value, concentration not given here", "units": {"inhibition": "%"}}
{"compound": "COc1cc(CCC(O)CC(=O)CCc2ccccc2)ccc1O", "note": "(stereo not drawn)", "inhibition": -13}
{"compound": "COc1ccc(-c2nnc(-c3ccc(OCC(C)C)cc3)o2)cc1", "inhibition": -2.52}
{"compound": "CCOC(=O)CNC(=O)Nc1nnc(-c2ccc(OCC)cc2)o1", "inhibition": -3.79}
{"compound": "O=C(Nc1nn[nH]n1)c1cccc([N+](=O)[O-])c1", "inhibition": 2.86}
{"compound": "O=C(Nc1nnc(-c2cccnc2)o1)c1cccc([N+](=O)[O-])c1", "inhibition": 74.6}
{"compound": "CC(C)(C)c1cc(NC(=O)COc2ccc(Br)cc2)n(-c2ccccc2)n1", "inhibition": -8.73}
{"compound": "COCCCNC(=O)c1ccc(-n2nc(C(F)(F)F)cc2-c2cccs2)cc1", "inhibition": 2.29}
{"compound": "CC1=CC(c2ccc(Cl)cc2)n2nc(NS(=O)(=O)c3ccc(C)cc3)nc2N1", "note": "(stereo not drawn)", "inhibition": -12.5}
{"compound": "CC1(C)CC(NC(=S)NC2CC2)CC(C)(C)N1", "inhibition": -4.39}
{"compound": "Cc1ccc(Oc2ccc(NC(=O)CCC(=O)OCC(=O)c3cccs3)cc2)cc1C", "inhibition": -2.17}
{"compound": "O=C(CCCC(=O)OCC(=O)c1cccs1)Nc1ccc(F)cc1", "inhibition": -9.65}
{"compound": "O=C(c1cccnc1)N1CCC(Oc2ccc(C(=O)N3CCCCO3)cc2)CC1", "inhibition": 4.71}
{"compound": "COCCN(C(=S)Nc1ccc(C)cc1)C(C)c1cccnc1", "note": "(stereo not drawn)", "inhibition": -5.81}
{"compound": "CCCCCCn1c(CN2CCN(C(=O)OCC)CC2)nc2c1c(=O)n(C)c(=O)n2C", "inhibition": 6.21}
{"compound": "O=C(Oc1ccc(Br)cc1)c1cncc(Br)c1", "inhibition": -0.78}
{"compound": "CCCCCCCOC(=O)c1ccc(OC(=O)c2cccnc2)cc1", "inhibition": 8.62}
{"compound": "CCCCCCOC(=O)c1ccc(OC(=O)c2cccnc2)cc1", "inhibition": 74.1}
{"compound": "O=C(Oc1ccc([N+](=O)[O-])cc1)c1cncc(Br)c1", "inhibition": 10.3}
{"compound": "CCOc1ccc(OC(=O)c2cccnc2)cc1", "inhibition": 1.09}
{"compound": "COc1ccc(OC(=O)c2cccnc2)cc1", "inhibition": 0.67}
{"compound": "O=C(Oc1cccc(Br)c1)c1cccnc1", "inhibition": 13.2}
{"compound": "CCCCOc1ccc(OC(=O)c2cccnc2)cc1", "inhibition": 6.86}
{"compound": "Cc1cccc(NC(=O)c2sc(Cl)nc2-c2ccccc2)c1", "inhibition": 8.83}
{"compound": "COc1cccc(CC2(CO)CCCN(Cc3ccc4c(c3)OCCO4)C2)c1", "note": "(stereo not drawn)", "inhibition": 4.07}
{"compound": "Cc1nc2cc(Cl)c([N+](=O)[O-])cc2s1", "inhibition": 7.87}
{"compound": "CC(C)Oc1ccc(CCc2nnc(SC(C)C(=O)O)n2-c2ccccc2)cc1", "note": "(stereo not drawn)", "inhibition": 2.62}
{"compound": "CCc1ccccc1N1C[C@@]23C=C[C@@H](O2)C(C(=O)OCC(C)C)[C@H]3C1=O", "note": "(stereo partly drawn)", "inhibition": -0.48}
{"compound": "CCCCn1nc2cc(C(=O)N(CC)c3ccc(OC)cc3)ccc2c1OCC", "inhibition": 0.26}
{"compound": "CN(C)c1ccc(C(=S)N2CCN(c3ccc([N+](=O)[O-])cc3)CC2)cc1", "inhibition": 9.45}
{"compound": "COc1cc(NS(=O)(=O)c2ccc(N)cc2)nc(OC)n1", "inhibition": 14.8}
{"compound": "COc1cc(NS(=O)(=O)c2ccc(NC(C)=O)cc2)ncn1", "inhibition": 6.36}
{"compound": "O=C(CCC(=O)OCCCC(F)(F)C(F)(F)F)NC1CCCCC1", "inhibition": -2.21}
{"compound": "COc1ccccc1NC(=O)c1[nH]c(C)c(C(C)=O)c1C", "inhibition": -2.28}
{"compound": "Cc1nc(-c2ccccc2)sc1C1(C)CC(c2ccc([N+](=O)[O-])cc2)=NO1", "note": "(stereo not drawn)", "inhibition": -6.22}
{"compound": "CCN(CC)S(=O)(=O)c1cccc(-c2nnc(SCc3nc4ccccc4s3)o2)c1", "inhibition": 2.86}
{"compound": "Brc1ccccc1-c1nnc(SCc2nc3ccccc3s2)o1", "inhibition": 36}
{"compound": "COc1ccc(/C=C/C(=O)c2ccc(NC(=O)c3cccs3)cc2)cc1OC", "inhibition": 5.93}
{"compound": "C/C(=N\\NC(=O)CC(C)C)c1ccc(Cl)c(Cl)c1", "inhibition": -0.71}
{"compound": "COc1ccc(CNCC(O)(c2ccccc2)c2ccc(Cl)cc2)cc1", "note": "(stereo not drawn)", "inhibition": -0.19}
{"compound": "OC(CNCc1ccc(Cl)cc1)(c1ccccc1)c1ccc(F)cc1", "note": "(stereo not drawn)", "inhibition": -2.55}
{"compound": "Cc1ccc(S(=O)(=O)Nc2c(C)nn(C)c2C)cc1", "inhibition": -3.98}
{"compound": "Cc1cc(C)n(C(=O)CCC(=O)Nc2ccc(C)c(C)c2)n1", "inhibition": -4.23}
{"compound": "Cc1[nH]c2ccccc2c1NC(=O)CN1CCN(c2cccc(C(F)(F)F)c2)CC1", "inhibition": 8.35}
{"compound": "COc1ccc(-c2ncnc(C(F)(F)F)c2-c2csc(C)n2)c(O)c1", "inhibition": -3.59}
{"compound": "Nc1ccc(OCc2ccccc2)cc1", "inhibition": 78.2}
{"compound": "O=C(NCc1ccco1)c1ccc(COc2ccc(Cl)cc2)cc1", "inhibition": 15.4}
{"compound": "N#Cc1c(-c2ccc(Cl)cc2)nc2n(c1=O)CCCS2", "inhibition": -3.54}
{"compound": "O=c1c2ccccc2nc2n1CCCS2", "inhibition": -15.7}
{"compound": "O=c1c(C(c2ccc(Cl)cc2)c2c(O)nc3n(c2=O)CCCS3)c(O)nc2n1CCCS2", "inhibition": -3.6}
{"compound": "Cc1sc2nc3n(c(=O)c2c1C)CCCS3", "inhibition": -3}
{"compound": "COc1ccc(C(=O)NCCNc2ccccc2[N+](=O)[O-])cc1", "inhibition": -4.94}
{"compound": "O=C(COC(=O)Cn1cnc2ccccc21)NCCc1ccc(Cl)cc1", "inhibition": -3.57}
{"compound": "Cc1cccc(CN2C(=O)[C@H]3Cc4c([nH]c5ccccc45)C(C)(C)N3C2=O)c1", "inhibition": 17.7}
{"compound": "CC1(C)c2[nH]c3ccccc3c2C[C@@H]2C(=O)N(Cc3ccccc3)C(=O)N21", "inhibition": 2.35}
{"compound": "C=CCn1c(=O)c2c(C)c(C)sc2n2c(Nc3ccccc3)nnc12", "inhibition": -3.44}
{"compound": "O=C(CNc1cccc(Cl)c1)NNC(=S)NCc1ccccc1", "inhibition": -0.97}
{"compound": "COC(=O)/C=c1/sc2n(c1=O)CCN=2", "inhibition": -5.21}
{"compound": "CSc1ccc(CN2CCCC(CO)(Cc3ccccc3)C2)cc1", "note": "(stereo not drawn)", "inhibition": -4.33}
{"compound": "CCn1cnc2sc(C(=O)Nc3ccccc3OC)c(C)c2c1=O", "inhibition": 2.12}
{"compound": "CCn1cnc2sc(C(=O)O)c(C)c2c1=O", "inhibition": -6.48}
{"compound": "Cc1c(C(=O)O)sc2ncn(C)c(=O)c12", "inhibition": -6.12}
{"compound": "Cc1ccc(OCCn2cnc3sc(C(N)=O)c(C)c3c2=O)cc1", "inhibition": 11.2}
{"compound": "Cc1ccc(CC(=O)NCc2ccc3c(c2)OCO3)cc1", "inhibition": 23.6}
